# From PubChem BioAssay (NCATS)
# Values joined by “and” are separate entries in the source; they are usually repeats but may differ in a detail not shown here. Identical values can stand only once. Results filed as inconclusive are left out. Entries that show only a call come without a potency. Active and inactive are the calls of the source. Unless noted, calls come from the whole dose curve.
# Key:
# [1] = target: Peroxisome proliferator-activated receptor gamma (Homo sapiens) (UniProt P37231); assay: qHTS assay for small molecule antagonists of peroxisome proliferator-activated receptor gamma signaling (AID 588537; active = well fitted inhibition curve with a large enough effect in the signal ratio, with a control signal flat, not every such curve was filed as active; the % refers to the signal ratio;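 note: reporter cells co-stimulated with 50 nM rosiglitazone agonist during compound treatment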)
# Procedure, shortened: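 PPAR-gamma-UAS-bla HEK293 cells (3000/well, 1% charcoal/dextran-stripped FBS) were preincubated 6-6.5 h at 37 C, given titrated compounds, then stimulated with 50 nM rosiglitazone for 16 h. Beta-lactamase activity was read with CCF4 dye; IC50 came from Hill fits.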
# [2] = target: Vitamin D3 receptor (Homo sapiens) (UniProt P11473); assay: qHTS assay for small molecule antagonists of vitamin D receptor signaling (AID 588541); note: potency is the fitted concentration of half-maximal effect
# Procedure, shortened: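 VDR-UAS-bla HEK293T cells (2000/well, 2% charcoal-stripped FBS) were treated with titrated compounds plus 1-alpha,25-dihydroxyvitamin D3 (50 nM or 3 nM final) for 16 h at 37 C. CCF4 beta-lactamase fluorescence was read; Hill fits gave IC50.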
# [3] = target: Vitamin D3 receptor (Homo sapiens) (UniProt P11473); assay: qHTS assay for small molecule agonists of vitamin D receptor signaling (AID 588543)
# Procedure, shortened: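 Agonist-mode beta-lactamase reporter: HEK293T VDR-UAS-bla cells in charcoal-stripped 2% FBS, compound series 16 h 37 C, CCF4 2 h RT. EC50 from Hill fit, scaled against DMSO and 50 nM calcitriol control.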
# [4] = qHTS assay for small molecule agonists of retinoid X receptor alpha signaling (AID 588544); details: HEK293T RXRa-UAS-bla, beta-lactamase reporter, 18 h; 530 nm emission; note: potency is the fitted concentration of half-maximal effect
# [5] = target: Retinoic acid receptor RXR-alpha (Homo sapiens) (UniProt P19793); assay: as above
# [6] = target: Thyroid hormone receptor beta (Homo sapiens) (UniProt P10828); assay: qHTS assay for small molecule agonists of thyroid hormone receptor beta signaling (AID 588545)
# Procedure, shortened: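 Stimulation of a TR-driven beta-lactamase reporter was quantified in GripTite HEK 293 cells. Compound series ran for 18 hrs; curves were normalized to T3 and DMSO controls and fitted to yield EC50.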
# [7] = qHTS assay for small molecule antagonists of retinoid X receptor alpha signaling (AID 588546; active = well fitted inhibition curve with a large enough effect in the signal ratio, with a control signal flat, not every such curve was filed as active; the % refers to the signal ratio;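 note: cells stimulated with 9-cis-retinoic acid as agonist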); details: HEK293T RXRa-UAS-bla, beta-lactamase ratio, antagonist mode; measured here: W530 green channel, cytotoxicity proxy
# Procedure, shortened: (§1)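 Beta-lactamase reporter inhibition, read as CCF4 fluorescence ratio (ex 405, em 460/530 nm) after 2 h at RT. HEK293T UAS-bla cells, 2500/well, were stimulated with 9-cis-RA at 500 or 100 nM final alongside test compound for 18 h at 37 C.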
# [8] = target: Retinoic acid receptor RXR-alpha (Homo sapiens) (UniProt P19793); assay: as above; details: HEK293T RXRa-UAS-bla, beta-lactamase ratio, antagonist mode
# Procedure, shortened: as §1
# [9] = target: Thyroid hormone receptor beta (Homo sapiens) (UniProt P10828); assay: qHTS assay for small molecule antagonists of thyroid hormone receptor beta signaling (AID 588547; active = well fitted inhibition curve with a large enough effect in the signal ratio, with a control signal flat, not every such curve was filed as active; the % refers to the signal ratio;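 note: cells stimulated with 0.4 nM T3 agonist during compound exposure; series mostly up to about 77 µM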); details: TR-UAS-bla HEK293, beta-lactamase ratio, antagonist mode, 18 h
# Procedure, shortened: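 TR-UAS-bla GripTite HEK293 cells in 2% charcoal/dextran FBS medium were preincubated 4 h at 37 C, given compound (0.59 nM to 92 uM) plus 0.4 nM T3 (final) for 18 h, then CCF4 for 2 h at RT; Hill fit gave IC50.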
# [10] = target: Voltage-gated inwardly rectifying potassium channel KCNH2 (Homo sapiens) (UniProt Q12809); assay: qHTS Assay for Small Molecule Inhibitors of the Human hERG Channel Activity (AID 588834; active = well fitted curve in the direction sought with a large enough effect; an effect the other way counts as inactive or inconclusive;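 note: top concentration of the series differs between compounds; lower thallium flux fluorescence means stronger hERG block; nearly all actives have a fitted effect of over 50% in size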)
# Procedure, shortened: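 Kinetic FDSS fluorescence; U2OS + hERG BacMam (~100 virus particles/cell); FluxOR Tl+ flux; ~10 min cpd; AC50 (Hill).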
# [11] = target: Luciferin 4-monooxygenase (Photinus pyralis) (UniProt P08659); assay: Biochemical firefly luciferase enzyme assay for NPC (AID 624030; active = well fitted curve in the direction sought with a large enough effect; an effect the other way counts as inactive or inconclusive;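 note: purified P. pyralis luciferase at 10 nM with luciferin and ATP substrate; series mostly up to about 59 µM; nearly all actives have a fitted effect of over 70% in size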)
# Procedure, shortened: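 Counter-screen for direct inhibition of the luciferase enzyme by approved-drug library compounds, run at 10 nM enzyme in 50 mM Tris acetate (final). Luminescence was read within 5 min of enzyme-buffer addition and normalized to PTC124 versus DMSO (0%).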
# [12] = S16 Schwann cell viability assay (CellTiter-Glo assay) (AID 624031; active = well fitted curve in the direction sought with a large enough effect; an effect the other way counts as inactive or inconclusive; note: nearly all actives have a fitted effect of over 70% in size; note: potency is the fitted concentration of half-maximal effect)
# Procedure, shortened: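 Counter-screen for cytotoxicity: parental S16 rat Schwann cells lacking the PMP22 reporters, treated 24 h with compound, viability from cellular ATP by CellTiter-Glo luminescence, normalized to DMSO (0%) and no-cell wells.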
# [13] = S16 Schwann cell PMP22 intronic element firefly luciferase assay (AID 624032; active = well fitted curve in the direction sought with a large enough effect; an effect the other way counts as inactive or inconclusive; note: nearly all actives have a fitted effect of over 30% in size; note: potency is the fitted concentration of half-maximal effect)
# Procedure, shortened: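 Rat S16 Schwann cells stably carrying a PMP22 intronic element-driven Fluc reporter were seeded overnight, then exposed to compounds for 24 h at 37 °C. Luminescence was normalized to PTC124 (positive control) and DMSO (0% activity).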
# [14] = S16 Schwann cell PMP22 intronic element beta-lactamase assay (AID 624044); note: nearly all actives have a fitted effect of over 15% in size
# Procedure, shortened: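 Rat S16 Schwann cells with beta-Lac driven by a PMP22 intronic element, compound-treated 24 h at 37 °C. LiveBLAzer FRET B/G read: 460 nm normalized to potassium clavulanate vs DMSO; 535 nm FRET as viability; concentration-effect curves classified.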
# [15] = qHTS assay for small molecule agonists of the antioxidant response element (ARE) signaling pathway (AID 651741; active = well fitted activation curve with a large enough effect in the signal ratio; the % refers to the signal ratio; note: potency is the fitted concentration of half-maximal effect)
# Procedure, shortened: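 ARE-bla HepG2 cells (beta-lactamase reporter under ARE control) were plated at 2,000 cells/well, preincubated 5 h at 37 C/5% CO2, then treated with DMSO-dissolved compounds for 16 h at 37 C; LiveBLAzer B/G FRET substrate added, fluorescence read after 2 h at room temperature.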
# [16] = target: Glutaminase kidney isoform, mitochondrial (Homo sapiens) (UniProt O94925); assay: qHTS for Inhibitors of Glutaminase (GLS): LOPAC Validation (AID 624146; active = well fitted curve in the direction sought with a large enough effect; an effect the other way counts as inactive or inconclusive; note: nearly all actives have a fitted effect of over 60% in size; note: potency is the fitted concentration of half-maximal effect)
# Procedure, shortened: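 Two-point fluorescence kinetic (t0, 30 min RT) for hKGA; glutamate detected via glutamate oxidase–HRP–Amplex Red. Substrate: 1 mM L-glutamine solution; buffer 45 mM KH2PO4, pH 8.2.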
# [17] = target: Glucagon-like peptide 1 receptor (Homo sapiens) (UniProt P43220); assay: qHTS of GLP-1 Receptor Agonists: LOPAC Validation (AID 624148; active = well fitted curve in the direction sought with a large enough effect; an effect the other way counts as inactive or inconclusive;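 note: higher luminescence signal means agonism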)
# Procedure, shortened: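 HEK293 cells stably co-expressing a cAMP-responsive luciferase reporter and a hypersensitive GLP-1R were plated 12 h at 37 °C and exposed to compounds for 4-6 hr at 37 °C, 5% CO2. Luminescence was read 12 min after adding detection reagent.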
# [18] = HTS Assay for Allosteric Antagonists of the Human D2 Dopamine Receptor: Hit Validation in HTRF (AID 624455; active = well fitted curve in the direction sought with a large enough effect; an effect the other way counts as inactive or inconclusive;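 note: stable D1 dopamine receptor cell line scored for blocking the D1 response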)
# Procedure, shortened: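 Signal from an HTRF read-out in D1-expressing stable cells gave hit activity as inhibition of the D1 response.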
# [19] = qHTS of Trypanosoma Brucei Inhibitors: LOPAC Validation (AID 624147; active = well fitted curve in the direction sought with a large enough effect; an effect the other way counts as inactive or inconclusive)
# Procedure, shortened: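 Activity of T. brucei pyruvate kinase was followed by Kinase-Glo Plus luminescence after the enzyme reacted 45 min at room temperature with 130 uM ADP (final) and substrate. Test compounds were added before ADP at multiple concentrations.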
# [20] = qHTS of Nrf2 Activators: LOPAC Validation (AID 624149; active = well fitted curve in the direction sought with a large enough effect; an effect the other way counts as inactive or inconclusive)
# Procedure, shortened: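 ARE reporter activation measured in AREc32 firefly luciferase cells after 24 hr compound exposure; Steady-Glo luminescence.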
# Thyroid hormone receptor beta (Homo sapiens), sequence (P10828 whole entry, looked up): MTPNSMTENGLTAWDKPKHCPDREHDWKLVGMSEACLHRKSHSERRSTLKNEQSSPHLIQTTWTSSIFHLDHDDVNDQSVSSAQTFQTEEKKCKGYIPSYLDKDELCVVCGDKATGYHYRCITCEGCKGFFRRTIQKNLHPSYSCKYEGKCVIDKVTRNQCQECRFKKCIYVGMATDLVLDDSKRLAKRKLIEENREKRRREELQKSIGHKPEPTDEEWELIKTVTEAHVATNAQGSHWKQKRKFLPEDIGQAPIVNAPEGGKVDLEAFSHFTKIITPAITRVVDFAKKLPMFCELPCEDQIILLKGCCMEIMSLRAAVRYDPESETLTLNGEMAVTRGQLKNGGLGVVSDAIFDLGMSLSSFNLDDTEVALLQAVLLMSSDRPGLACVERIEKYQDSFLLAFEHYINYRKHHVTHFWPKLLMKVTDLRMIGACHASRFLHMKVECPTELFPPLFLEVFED
# Retinoic acid receptor RXR-alpha (Homo sapiens), sequence (P19793 whole entry, looked up): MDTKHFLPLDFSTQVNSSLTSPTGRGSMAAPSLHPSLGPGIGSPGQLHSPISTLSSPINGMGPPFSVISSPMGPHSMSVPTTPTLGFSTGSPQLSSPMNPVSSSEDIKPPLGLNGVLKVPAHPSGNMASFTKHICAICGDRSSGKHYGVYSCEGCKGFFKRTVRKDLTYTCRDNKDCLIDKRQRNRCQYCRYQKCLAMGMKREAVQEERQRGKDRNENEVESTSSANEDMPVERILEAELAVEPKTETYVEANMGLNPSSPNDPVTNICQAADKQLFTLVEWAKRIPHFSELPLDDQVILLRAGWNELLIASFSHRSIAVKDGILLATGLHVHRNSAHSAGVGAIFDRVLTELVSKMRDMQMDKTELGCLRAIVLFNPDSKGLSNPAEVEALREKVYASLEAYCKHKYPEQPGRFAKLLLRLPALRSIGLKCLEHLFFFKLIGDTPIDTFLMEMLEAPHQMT
# Luciferin 4-monooxygenase (Photinus pyralis), sequence (P08659 whole entry, looked up): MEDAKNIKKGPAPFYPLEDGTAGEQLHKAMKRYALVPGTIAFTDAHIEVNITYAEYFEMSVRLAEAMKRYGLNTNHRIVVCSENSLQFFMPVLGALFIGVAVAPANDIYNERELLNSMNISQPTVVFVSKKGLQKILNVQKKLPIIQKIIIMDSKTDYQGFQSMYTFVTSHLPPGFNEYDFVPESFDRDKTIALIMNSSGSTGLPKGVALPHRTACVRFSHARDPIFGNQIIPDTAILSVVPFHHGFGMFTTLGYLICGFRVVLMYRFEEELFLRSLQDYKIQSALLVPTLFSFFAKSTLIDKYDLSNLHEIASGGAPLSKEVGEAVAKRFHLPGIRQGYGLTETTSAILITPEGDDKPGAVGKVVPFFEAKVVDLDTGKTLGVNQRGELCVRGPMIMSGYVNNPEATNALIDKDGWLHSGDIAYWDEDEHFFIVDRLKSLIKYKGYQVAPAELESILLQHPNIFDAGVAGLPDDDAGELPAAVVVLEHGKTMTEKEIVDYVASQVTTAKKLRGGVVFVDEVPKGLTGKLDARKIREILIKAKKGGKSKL
# Vitamin D3 receptor (Homo sapiens), sequence (P11473 whole entry, looked up): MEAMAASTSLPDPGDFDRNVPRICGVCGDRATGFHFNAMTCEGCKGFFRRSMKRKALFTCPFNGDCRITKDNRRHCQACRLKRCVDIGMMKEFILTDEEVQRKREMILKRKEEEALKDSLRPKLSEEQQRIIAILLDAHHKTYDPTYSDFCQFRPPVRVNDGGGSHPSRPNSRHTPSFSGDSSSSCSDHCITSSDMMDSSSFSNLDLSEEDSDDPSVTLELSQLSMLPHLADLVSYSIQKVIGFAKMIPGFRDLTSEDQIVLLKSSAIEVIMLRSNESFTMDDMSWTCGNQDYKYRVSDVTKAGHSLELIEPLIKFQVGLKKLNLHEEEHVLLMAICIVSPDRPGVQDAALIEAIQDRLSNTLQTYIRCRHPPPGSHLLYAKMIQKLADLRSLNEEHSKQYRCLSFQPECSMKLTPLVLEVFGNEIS
# Voltage-gated inwardly rectifying potassium channel KCNH2 (Homo sapiens), sequence (Q12809 whole entry, looked up): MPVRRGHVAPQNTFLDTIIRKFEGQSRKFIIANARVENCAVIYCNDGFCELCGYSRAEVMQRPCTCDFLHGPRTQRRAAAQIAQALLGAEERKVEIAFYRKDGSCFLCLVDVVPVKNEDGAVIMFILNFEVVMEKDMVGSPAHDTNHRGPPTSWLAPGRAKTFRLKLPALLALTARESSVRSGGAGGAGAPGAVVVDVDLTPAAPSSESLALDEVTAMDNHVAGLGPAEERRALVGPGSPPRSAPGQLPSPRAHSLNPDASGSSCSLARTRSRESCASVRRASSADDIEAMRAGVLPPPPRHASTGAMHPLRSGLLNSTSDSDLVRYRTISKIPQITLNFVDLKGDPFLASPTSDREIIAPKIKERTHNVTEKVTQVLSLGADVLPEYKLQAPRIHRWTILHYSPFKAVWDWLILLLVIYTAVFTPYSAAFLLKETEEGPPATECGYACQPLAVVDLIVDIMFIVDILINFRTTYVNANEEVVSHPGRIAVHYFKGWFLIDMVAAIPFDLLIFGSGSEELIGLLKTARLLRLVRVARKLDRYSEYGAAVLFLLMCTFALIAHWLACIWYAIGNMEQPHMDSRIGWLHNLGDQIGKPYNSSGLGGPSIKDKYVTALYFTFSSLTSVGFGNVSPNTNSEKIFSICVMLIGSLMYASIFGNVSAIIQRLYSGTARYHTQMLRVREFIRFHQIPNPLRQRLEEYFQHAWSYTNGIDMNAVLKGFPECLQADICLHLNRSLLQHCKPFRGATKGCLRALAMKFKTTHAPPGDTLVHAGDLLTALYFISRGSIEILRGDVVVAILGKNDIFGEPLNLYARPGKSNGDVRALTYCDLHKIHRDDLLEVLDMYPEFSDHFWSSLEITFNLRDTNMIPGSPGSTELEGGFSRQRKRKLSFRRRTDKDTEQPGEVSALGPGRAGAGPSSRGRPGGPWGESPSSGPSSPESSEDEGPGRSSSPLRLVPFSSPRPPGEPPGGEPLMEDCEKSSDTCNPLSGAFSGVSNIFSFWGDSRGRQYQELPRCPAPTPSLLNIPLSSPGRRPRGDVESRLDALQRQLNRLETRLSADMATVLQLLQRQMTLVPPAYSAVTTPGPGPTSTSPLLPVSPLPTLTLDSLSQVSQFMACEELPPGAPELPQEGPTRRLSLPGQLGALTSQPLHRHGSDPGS
# Peroxisome proliferator-activated receptor gamma (Homo sapiens), sequence (P37231 whole entry, looked up): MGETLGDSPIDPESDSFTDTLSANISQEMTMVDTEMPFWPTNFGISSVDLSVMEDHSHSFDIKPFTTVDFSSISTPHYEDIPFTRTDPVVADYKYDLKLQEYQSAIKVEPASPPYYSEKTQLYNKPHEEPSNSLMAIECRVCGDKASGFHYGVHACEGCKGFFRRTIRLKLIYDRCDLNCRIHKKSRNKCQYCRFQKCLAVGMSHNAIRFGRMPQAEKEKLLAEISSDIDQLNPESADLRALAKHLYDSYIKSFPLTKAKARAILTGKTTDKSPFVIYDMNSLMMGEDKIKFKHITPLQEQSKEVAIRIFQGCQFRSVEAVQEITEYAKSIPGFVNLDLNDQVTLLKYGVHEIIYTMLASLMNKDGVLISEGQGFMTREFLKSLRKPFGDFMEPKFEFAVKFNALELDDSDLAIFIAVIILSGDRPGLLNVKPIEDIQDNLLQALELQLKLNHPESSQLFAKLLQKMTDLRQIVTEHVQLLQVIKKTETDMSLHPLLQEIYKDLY
# Glutaminase kidney isoform, mitochondrial (Homo sapiens), sequence (O94925 whole entry, looked up, canonical isoform): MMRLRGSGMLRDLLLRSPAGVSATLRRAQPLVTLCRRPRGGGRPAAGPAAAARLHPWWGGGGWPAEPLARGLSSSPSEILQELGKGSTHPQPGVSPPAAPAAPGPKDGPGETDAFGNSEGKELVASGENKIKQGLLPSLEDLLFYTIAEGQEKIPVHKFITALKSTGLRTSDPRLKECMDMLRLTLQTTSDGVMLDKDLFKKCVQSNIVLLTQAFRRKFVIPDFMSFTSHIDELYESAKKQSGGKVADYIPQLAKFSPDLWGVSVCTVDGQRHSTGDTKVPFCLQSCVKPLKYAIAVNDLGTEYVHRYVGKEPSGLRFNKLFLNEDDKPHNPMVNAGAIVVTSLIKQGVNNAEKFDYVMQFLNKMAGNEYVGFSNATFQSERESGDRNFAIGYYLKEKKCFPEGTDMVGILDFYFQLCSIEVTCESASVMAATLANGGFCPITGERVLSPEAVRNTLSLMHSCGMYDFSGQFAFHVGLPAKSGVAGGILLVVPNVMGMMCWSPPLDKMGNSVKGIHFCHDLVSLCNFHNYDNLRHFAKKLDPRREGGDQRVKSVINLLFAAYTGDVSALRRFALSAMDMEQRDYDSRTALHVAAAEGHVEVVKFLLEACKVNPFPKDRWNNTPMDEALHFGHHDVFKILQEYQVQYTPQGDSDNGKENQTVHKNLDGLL
# Glucagon-like peptide 1 receptor (Homo sapiens), sequence (P43220 whole entry, looked up): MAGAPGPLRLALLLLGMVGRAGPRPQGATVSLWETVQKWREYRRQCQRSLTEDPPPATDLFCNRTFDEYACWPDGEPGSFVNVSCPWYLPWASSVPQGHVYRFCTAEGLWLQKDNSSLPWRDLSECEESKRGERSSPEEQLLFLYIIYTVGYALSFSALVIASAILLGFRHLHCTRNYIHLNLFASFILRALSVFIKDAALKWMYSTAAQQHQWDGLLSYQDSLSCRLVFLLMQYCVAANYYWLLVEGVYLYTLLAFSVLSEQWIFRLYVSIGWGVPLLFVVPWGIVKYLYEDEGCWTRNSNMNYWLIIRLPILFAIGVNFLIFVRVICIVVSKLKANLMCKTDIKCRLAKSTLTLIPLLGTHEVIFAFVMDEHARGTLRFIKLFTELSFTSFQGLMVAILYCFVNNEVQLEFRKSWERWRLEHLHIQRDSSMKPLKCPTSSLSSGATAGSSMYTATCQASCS
Structure (SMILES),Potency [1],Potency [2],outcome [3],max response [4],Potency [5],outcome [6],max response [7],max response [8],activity change % (negative = inhibition) [9],Potency [10],Potency [11],Potency [12],Potency [13],Potency [14],Potency [15],Potency [16],outcome [17],Potency [18],Potency [19],Potency [20]
CCCCCCCCOC(=O)c1ccccc1C(=O)OCCCCCCCC,inactive,inactive,inactive,-12.6% and -10.6%,inactive,inactive,-8.04% and -12.9%,24.3% (inactive) and -9.86% (inactive),0.822% (inactive),inactive,inactive,inactive,inactive,inactive,inactive,–,–,–,–,–
O=C(O)c1cc[c]([Hg][Cl])cc1,inactive,39.8 µM (active),inactive,–,–,inactive,–,–,-18.8% (inactive),inactive,–,–,–,–,30.6 µM (active),3.55 µM (active),inactive,inactive,–,–
CCOP(=O)(OCC)O/C(=C/Cl)c1ccc(Cl)cc1Cl,–,inactive,inactive,10.8%,inactive,inactive,4.06% and 8.46%,-33.2% (inactive) and -25.5% (inactive),-5.99% (inactive),inactive,–,inactive,inactive,–,30.6 µM (active),–,–,–,–,–
NNC(N)=O,–,inactive,inactive,-3.29%,inactive,inactive,–,–,-12% (inactive),inactive,–,–,–,–,–,inactive,inactive,inactive,inactive,inactive
ClC(Cl)(Cl)Cl,inactive,inactive,inactive,-19.2% and -11.8%,inactive,inactive,-0.129%,1.39% (inactive),-13.7% (inactive) and 5.43% (inactive),inactive,inactive,inactive,inactive,inactive,inactive,–,–,–,–,–
ClC1C(Cl)C(Cl)C(Cl)C(Cl)C1Cl (stereo not given),inactive,–,–,-3.03% [middle of 4 runs],inactive,inactive,-10.8% [middle of 4 runs],-6.12% (inactive) [middle of 4 runs],0.744% (inactive) [middle of 4 runs],inactive,inactive,inactive,inactive,inactive,inactive,–,–,–,–,–
C[C@H]1CC[C@@H]2[C@@H](C)[C@H]3[C@H](C[C@H]4[C@@H]5CC=C6CC(O[C@@H]7O[C@H](CO)[C@H](O)[C@H](O[C@@H]8O[C@H](CO)[C@@H](O)[C@H](O)[C@H]8O)[C@H]7O[C@H]7O[C@@H](C)[C@H](O)[C@@H](O)[C@H]7O)CC[C@]6(C)[C@H]5CC[C@]34C)N2C1 (stereo not given in full),inactive,inactive,inactive,–,–,–,–,–,–,inactive,–,–,28.7 µM (active),–,–,–,–,–,–,–
C[C@]12CCC(=O)C[C@@H]1CC[C@@H]1[C@@H]2CC[C@]2(C)[C@@H](O)CC[C@@H]12,–,inactive,inactive,21%,7.94 µM (active),inactive,16.7%,-6.47% (inactive),2.39% (inactive),inactive,–,inactive,–,inactive,24.3 µM (active),–,–,–,–,–
O=[N+]([O-])C(Br)(CO)CO,inactive,–,inactive,–,–,–,–,–,5.27% (inactive),inactive,–,28.7 µM (active),–,–,54.5 µM (active),–,–,–,–,–
